# High-throughput results (PubChem BioAssay)
# Six1-Eya2 inh: inhibitors of human Six1/Eya2 interaction; AlphaScreen GST-Six1/His-Eya2 binding, biochemical; active compounds read low; activity change, % (concentration not given with the values); Q15475+O00167; 360,000 compounds, 0.56% hits; AID 651725; in the data active = activity change below about -65%; inconclusive = mostly about -30% to -63%; also: % is scaled to controls: 0 for no effect and ±100 for the full control effect
#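 Six1/Eya2 binding was read as AlphaScreen signal after compounds were pinned into GST-Six1 plus His-tagged Eya2 (5X stock 250/500 nM) in pH 8.0 Tris/NaCl/TCEP buffer, beads added, then incubated 1 h, 37 C, dark.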
# RORgamma inh: ROR gamma (mouse) transcription inhibition; Drosophila S2 Gal4-RORgamma UAS-luciferase reporter, 20 h; Potency, µM (series often up to 53.6 µM), for the others: top-dose activity change, negative = inhibition, most hits filed as inhibitors; 310,000 compounds, 5.4% hits; AID 2551; also: potency is read from the fitted curve at half-maximal effect; % is scaled to controls: 0 for no effect and ±100 for the full control effect; nearly all actives have a fitted effect of over 60% in size
# Target sequence (P51450 whole entry, looked up, the tested form may be a part): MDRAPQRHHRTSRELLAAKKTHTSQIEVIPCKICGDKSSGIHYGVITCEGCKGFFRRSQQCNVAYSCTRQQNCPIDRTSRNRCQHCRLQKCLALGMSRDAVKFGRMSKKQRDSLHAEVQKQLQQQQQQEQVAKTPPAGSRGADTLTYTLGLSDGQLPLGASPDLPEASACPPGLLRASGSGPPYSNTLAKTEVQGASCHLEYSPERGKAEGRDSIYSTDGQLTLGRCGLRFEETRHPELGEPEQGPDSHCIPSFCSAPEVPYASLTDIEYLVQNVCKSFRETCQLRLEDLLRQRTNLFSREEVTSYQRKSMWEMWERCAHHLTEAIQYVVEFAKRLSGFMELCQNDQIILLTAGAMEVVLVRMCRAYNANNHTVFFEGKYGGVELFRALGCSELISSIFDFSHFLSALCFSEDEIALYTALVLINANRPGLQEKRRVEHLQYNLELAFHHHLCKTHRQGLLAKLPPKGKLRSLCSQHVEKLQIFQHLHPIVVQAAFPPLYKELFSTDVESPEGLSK
#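 ROR gamma transcriptional activity was tracked as Gal4-UAS luciferase output in stably transfected Drosophila Schneider cells, with compound added 1 hr before 700 uM copper sulfate induction and a 20 hr ambient-temperature incubation.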
# p53 reactivator: restores transcriptional activity of mutant p53. H1299 p53-A138V BP100-luciferase reporter, luminescence, 24 h. Potency, µM (titrated, usually from 92.2 µM), without a hit: at the top dose activity change, positive = activation, hits mostly activators. 320,000 compounds, 0.063% hits. AID 504706; also: potency is read from the fitted curve at half-maximal effect; % of control where 0% means no effect; nearly all actives have a fitted effect of over 45% in size
#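 H1299 (p53-null), stable ts p53-A138V + BP100-Luc; 1000 cells/well, Opti-MEM/10% FBS; cpd 4 pt, 1:5; 24 h, 37 deg C, 5% CO2; detection reagent 10 min RT; luminescence.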
# CtBP-E1A blk: inhibitors of CtBP/E1A interaction; AlphaScreen GST-E1A/His-CtBP binding, 1536-well; active compounds read low; 340,000 compounds, 0.49% hits; activity change, % (no concentration beside the values); in the data active = activity change below about -65%; inconclusive = mostly about -30% to -63%; also: % is scaled to controls: 0 for no effect and ±100 for the full control effect
#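 AlphaScreen with 125 nM GST-E1A and 125 nM His-CtBP (5X stocks) in Tris pH 8.0, 300 mM NaCl, BSA, Tween 20, TCEP. Compounds preincubated 2 h at 37 deg C, then glutathione donor/nickel acceptor beads added for 1 h at 37 deg C in dark.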
# Gal4-VP16 FLuc: Gal4-VP16 reporter inhibition counter-screen | Potency, µM (highest dose often 53.6 µM), for the others: at the top dose activity, negative = inhibition, usual class: inhibitors | Drosophila S2 Gal4-VP16 UAS-luciferase, luminescence, 20 h | 310,000 compounds, 3.5% hits;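 also: Gal4-VP16 expression switched on by copper sulfate through the metallothionein promoter; potency is read from the fitted curve at half-maximal effect; % is scaled to controls: 0 for no effect and ±100 for the full control effect; nearly all actives have a fitted effect of over 50% in size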
# Active calls of the source: *; ? = inconclusive; · = not tested or not shown; [ ] = dose if it differs, or a comment. Hits are enriched below; roughly 5.4% of the tested compounds scored in any of these assays. Unless noted, calls follow the shape of the dose curve; as a rule, active = well fitted curve in the direction sought with a large enough effect; inconclusive = small, poorly fitted or top-dose-only effect, or another doubt; inactive = no such curve, though single readings can be large; an effect the other way counts as inactive or inconclusive.
SMILES,Six1-Eya2 inh,RORgamma inh,p53 reactivator,CtBP-E1A blk,Gal4-VP16 FLuc
Cc1ccc(NC(=S)NNC(=O)c2c(Cl)c(C)nn2C)cc1,0.1,3.98µM*,5.1%,15.4,?
Cc1sc2nc(SCC(=O)NCc3ccco3)n(C)c(=O)c2c1C,-1.1,18.4%,-0.5%,-1.0,-0.7%
CCN1CCC(Nc2ccnc3cc(Cl)ccc23)CC1,4.4,-17.2%,3.0%,-1.5,-10.0%
Nc1ccccc1C(=O)NNc1ncc(C(F)(F)F)cc1Cl,?,0.794µM*,-4.4%,?,1µM*
O=C(Nc1cccnc1Cl)c1cccs1,7.5,19.5%,4.2%,8.3,-1.5%
COc1cccc(/C=N/NC(=S)NCCc2ccccc2)c1,-4.8,15.8µM*,5.8%,-18.4,?
Cc1sc2nc(-c3ccccn3)[nH]c(=O)c2c1-c1ccccc1,?,1.12µM*,-4.1%,-83.3*,4.47µM*
Cc1ccsc1-c1n[nH]c(=S)n1C1CCCCC1,6.8,3.55µM*,-2.9%,-2.4,?
O=C(CSc1nncs1)Nc1nnc(-c2ccccc2)o1,?,11.2µM*,25.0%,-21.9,?
Cc1cccc(NC(=S)NC(=O)CCc2ccccc2)c1,-0.6,10µM*,?,3.6,?
Cc1ccc(Nc2nc(CSc3nnc(-c4ccc(F)cc4)n3C)cs2)cc1,-13.2,11.2µM*,?,-24.6,2.6%
CCOC(=O)c1c(NC(=S)Nc2ccccc2)sc2c1CCN(CC)C2,-17.1,7.9%,4.8%,-20.8,-3.2%
Cc1cccc(C(=O)n2c(=S)nc3cc(C)ccn32)c1,-1.5,?,?,8.2,?
COc1cccc2oc(-c3ccc(O)cc3)cc(=O)c12,·,-33.4%,·,·,?
Cc1cccc(NC(=O)c2nc[nH]c2C(=O)N[C@@H](Cc2ccccc2)C(=O)OC(C)(C)C)c1,-9.1,3.16µM*,-0.7%,-5.8,7.08µM*
NCCNS(=O)(=O)c1cccc2cnccc12,·,?,·,·,-10.3%
Cc1nn(C)cc1/C=N/NC(=S)Nc1ccc(Cl)cc1Cl,-9.7,0.562µM*,-5.9%,-0.8,2.82µM*
COc1ccc(/C=C/C(=O)NC(=S)NNC(=O)Cc2cccs2)cc1,-21.3,11.2µM*,?,-23.0,?
Cc1cc(C)cc(OCC(=O)Nc2nc(-c3ccccn3)cs2)c1,-17.9,·,-2.9%,-24.5,·
O=C(Nc1ccccc1N1CCCCC1)c1cc(S(=O)(=O)N2CCOCC2)ccc1F,-4.4,·,-7.3%,-18.1,·
O=C(Nc1ccccc1)Nc1cnccn1,0.4,18.3%,11.6%,-1.3,-3.6%
CCOc1ccc(-c2nnc(SCC(=O)Nc3ccc4c(c3)c3ccccc3n4CC)n2N)cc1,5.6,?,-46.1%,-1.1,22.4µM*
COc1cccc2c(=O)cc(C)n(CC(=O)Nc3ccc(C)c(C)c3)c12,-93.7*,-20.1%,24.0%,-70.2*,?
C=CCN(c1ccccc1C(=O)O)S(=O)(=O)/C=C/c1ccccc1,8.5,-15.4%,0.3%,1.4,-14.6%
O=C1NC(c2cccc3ccccc23)Nc2ccc(Cl)cc21 (configuration not stated),0.9,·,·,10.8,·
SMILES,Six1-Eya2 inh,RORgamma inh,p53 reactivator,CtBP-E1A blk,Gal4-VP16 FLuc
CC1C(=O)N2CCCc3cc(NS(=O)(=O)c4ccc([N+](=O)[O-])cc4)cc1c32 (configuration not stated),3.0,·,-2.5%,-26.3,·
CCOC(=O)Cn1nc2oc(=O)c(CCN3CCN(c4ccccc4OC)CC3)c(C)c2c1C,-8.0,·,·,2.1,·
CC1(C)CC(=O)c2cc(C(=O)O)c(=O)n(-c3ccccc3)c2C1,-86.8*,8.7%,1.3%,-0.5,11.0%
Cc1cc(=O)[nH]c(N/N=C/c2ccc(-c3ccc([N+](=O)[O-])cc3)o2)n1,-70.8*,15.9%,2.1%,-74.0*,-15.6%
Cc1ccc(Nc2nc(-c3ccc(F)cc3)cs2)nc1,-0.9,-26.4%,·,·,?
CC1CCCCC1NC(=O)CSc1nnc(COc2ccc(Cl)cc2)o1 (configuration not stated),1.2,17.5%,-4.5%,7.7,6.8%
Cc1ccc(S(=O)(=O)N2CCOCC2)cc1C(=O)Nc1nc2ccccc2[nH]1,-13.4,15.8µM*,9.5%,-7.2,17.8µM*
CCOC(=O)N/N=C\c1ccc(-c2cc(Cl)ccc2Cl)o1,-8.6,21.7%,0.0%,7.1,-19.1%
CCCCNC(=S)NNc1c(Cl)cc(Cl)cc1Cl,4.1,2.51µM*,-2.8%,-1.9,5.01µM*
Cc1c(Cl)cccc1NC(=O)CCN1C(=O)C2CC=CCC2C1=O (configuration not stated),4.7,44.4%,-10.6%,6.1,5.9%
CCOC(=O)c1c(CSc2cccs2)n(C)c2cc(Br)c(O)c(CN(C)C)c12,-25.8,0.5%,2.1%,-6.9,5.1%
NC(=O)Cn1ccc(O)c(Cc2ccc(Cl)cc2Cl)c1=O,16.5,8.9%,-2.4%,·,-3.2%
Cc1cccc(NC(=S)N=Nc2c(O)n(CN3CCOCC3)c3ccccc23)c1C,-8.8,0.708µM*,5.0%,·,1.12µM*
C(=N\Nc1nc2ccccc2s1)/c1ccccn1,-73.0*,0.1µM*,-6.3%,-85.9*,-94.6%
C=CCNC(=S)Nc1ccc(OC)c(S(=O)(=O)N2CCOCC2)c1,4.9,1.5%,-3.7%,-3.4,5.0%
N#Cc1ccc(C(=O)NC(=S)NC2CCCCC2)cc1,-13.9,·,10.7%,-8.9,·
NC(=O)C1CCN(C(=O)Cc2ccsc2)CC1,3.8,12.8%,14.7%,7.3,23.2%
CCOC(=O)/C=C/COc1ccccc1[N+](=O)[O-],-12.5,39.6%,?,0.0,1.3%
Fc1cccc(Cn2cc(C(=S)N3CCCCC3)c3ccccc32)c1,?,7.08µM*,-6.3%,-29.5,7.94µM*
O=C1NCCCN1C1OC(CO)C(O)C1O (configuration not stated),0.9,·,·,5.2,·
CC(=O)c1cccc(NC(=S)NCCc2ccc(Cl)cc2)c1,4.6,12.6µM*,-2.3%,-12.4,?
CCOC(=O)c1ccc(CNC(=O)c2cc(C(C)(C)C)oc2C)o1,-6.5,6.31µM*,-12.1%,-10.2,?
